Results: PMC9838217, “Structure of SALL4 zinc finger domain reveals link between AT-rich DNA binding and Okihiro syndrome”
Where a chain is given by its changes, count along the chain named.

Assays:
Assay in all cases: HT-SELEX; high values mean tight binding
Conditions in all cases: protein: recombinant; vector His6-GST; dsDNA, one strand shown
SALL4 ZFC4 WT (HT-SELEX) = target: T1, SALL4 ZFC4 WT (HT-SELEX) (Mus musculus, UniProt Q8BX22 870-940)
T1 sequence: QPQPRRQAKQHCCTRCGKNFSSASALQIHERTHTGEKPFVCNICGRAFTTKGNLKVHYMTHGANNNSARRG
Method in brief: (§1)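 Up to 6 cycles of selection were run in triplicate. In each, purified recombinant mouse SALL4 zinc finger cluster 4 (residues 870–940, 1 µg) was incubated with library DNA (1.5 µg first cycle, 200 ng later) in 100 µl of 10 mM Tris–HCl pH 7.5, 50 mM NaCl, poly(dI-dC), DTT for 10 min at room temperature, then complexes were captured on Ni2+ beads, washed and PCR-amplified; final pools were MiSeq-sequenced and scanned for 6-mers. Binding signal is each canonical k-mer's read fraction as fold change versus the initial random library.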

[1] = target: T2, SALL4 ZFC4 R900W (HT-SELEX) (Mus musculus, UniProt Q8BX22 870-940, R900W)
T2 sequence: T1 sequence with R31W
Method in brief: as §1

[2] = target: T3, SALL4 ZFC4 G921D (HT-SELEX) (Mus musculus, UniProt Q8BX22 870-940, G921D)
T3 sequence: T1 sequence with G52D
Method in brief: as §1

Sequence: CACGAA
- binding signal (SALL4 ZFC4 WT (HT-SELEX)): 0.608 ± 0.0441 fold-change vs cycle 0
- binding signal [1]: 0.706 ± 0.0334 fold-change vs cycle 0
- binding signal [2]: 0.781 ± 0.0236 fold-change vs cycle 0

Sequence: ACAAGT
- binding signal (SALL4 ZFC4 WT (HT-SELEX)): 1.24 ± 0.0226 fold-change vs cycle 0
- binding signal [1]: 1.4 ± 0.0269 fold-change vs cycle 0
- binding signal [2]: 1.35 ± 0.0304 fold-change vs cycle 0

Sequence: ACAGAT
- binding signal (SALL4 ZFC4 WT (HT-SELEX)): 1.32 ± 0.0342 fold-change vs cycle 0
- binding signal [1]: 1.4 ± 0.028 fold-change vs cycle 0
- binding signal [2]: 1.37 ± 0.0364 fold-change vs cycle 0

Sequence: CATTGA
- binding signal (SALL4 ZFC4 WT (HT-SELEX)): 1.25 ± 0.0236 fold-change vs cycle 0
- binding signal [1]: 1.39 ± 0.0271 fold-change vs cycle 0
- binding signal [2]: 1.35 ± 0.0347 fold-change vs cycle 0

Sequence: AAGACG
- binding signal (SALL4 ZFC4 WT (HT-SELEX)): 0.635 ± 0.0182 fold-change vs cycle 0
- binding signal [1]: 0.735 ± 0.023 fold-change vs cycle 0
- binding signal [2]: 0.815 ± 0.0404 fold-change vs cycle 0

Sequence: ATACAA
- binding signal (SALL4 ZFC4 WT (HT-SELEX)): 2 ± 0.0726 fold-change vs cycle 0
- binding signal [1]: 1.98 ± 0.0733 fold-change vs cycle 0
- binding signal [2]: 1.76 ± 0.0991 fold-change vs cycle 0

Sequence: CAACCG
- binding signal (SALL4 ZFC4 WT (HT-SELEX)): 0.334 ± 0.0164 fold-change vs cycle 0
- binding signal [1]: 0.389 ± 0.015 fold-change vs cycle 0
- binding signal [2]: 0.509 ± 0.0746 fold-change vs cycle 0

Sequence: AACAGT
- binding signal (SALL4 ZFC4 WT (HT-SELEX)): 1.28 ± 0.0479 fold-change vs cycle 0
- binding signal [1]: 1.41 ± 0.0726 fold-change vs cycle 0
- binding signal [2]: 1.35 ± 0.0692 fold-change vs cycle 0

Sequence: ACCTAA
- binding signal (SALL4 ZFC4 WT (HT-SELEX)): 1.36 ± 0.0814 fold-change vs cycle 0
- binding signal [1]: 1.46 ± 0.0702 fold-change vs cycle 0
- binding signal [2]: 1.37 ± 0.0509 fold-change vs cycle 0

Sequence: AGGACC
- binding signal (SALL4 ZFC4 WT (HT-SELEX)): 0.441 ± 0.038 fold-change vs cycle 0
- binding signal [1]: 0.54 ± 0.0359 fold-change vs cycle 0
- binding signal [2]: 0.632 ± 0.0389 fold-change vs cycle 0

Sequence: GTCCAA
- binding signal (SALL4 ZFC4 WT (HT-SELEX)): 0.622 ± 0.0212 fold-change vs cycle 0
- binding signal [1]: 0.742 ± 0.0519 fold-change vs cycle 0
- binding signal [2]: 0.828 ± 0.0714 fold-change vs cycle 0

Sequence: CAGACA
- binding signal (SALL4 ZFC4 WT (HT-SELEX)): 0.66 ± 0.0364 fold-change vs cycle 0
- binding signal [1]: 0.798 ± 0.012 fold-change vs cycle 0
- binding signal [2]: 0.862 ± 0.0574 fold-change vs cycle 0

Sequence: AGGTAT
- binding signal (SALL4 ZFC4 WT (HT-SELEX)): 1.44 ± 0.0737 fold-change vs cycle 0
- binding signal [1]: 1.54 ± 0.0608 fold-change vs cycle 0
- binding signal [2]: 1.47 ± 0.0842 fold-change vs cycle 0

Sequence: CAAACG
- binding signal (SALL4 ZFC4 WT (HT-SELEX)): 0.563 ± 0.00697 fold-change vs cycle 0
- binding signal [1]: 0.704 ± 0.014 fold-change vs cycle 0
- binding signal [2]: 0.777 ± 0.055 fold-change vs cycle 0

Sequence: ATTGAG
- binding signal (SALL4 ZFC4 WT (HT-SELEX)): 1.27 ± 0.0638 fold-change vs cycle 0
- binding signal [1]: 1.38 ± 0.0358 fold-change vs cycle 0
- binding signal [2]: 1.36 ± 0.122 fold-change vs cycle 0

Sequence: ACTCCG
- binding signal (SALL4 ZFC4 WT (HT-SELEX)): 0.4 ± 0.00858 fold-change vs cycle 0
- binding signal [1]: 0.466 ± 0.0288 fold-change vs cycle 0
- binding signal [2]: 0.594 ± 0.0678 fold-change vs cycle 0

Sequence: CGTACC
- binding signal (SALL4 ZFC4 WT (HT-SELEX)): 0.409 ± 0.0203 fold-change vs cycle 0
- binding signal [1]: 0.467 ± 0.0146 fold-change vs cycle 0
- binding signal [2]: 0.564 ± 0.0582 fold-change vs cycle 0

Sequence: AAGTGG
- binding signal (SALL4 ZFC4 WT (HT-SELEX)): 0.762 ± 0.0311 fold-change vs cycle 0
- binding signal [1]: 0.891 ± 0.0548 fold-change vs cycle 0
- binding signal [2]: 0.909 ± 0.0639 fold-change vs cycle 0

Sequence: ATCGAA
- binding signal (SALL4 ZFC4 WT (HT-SELEX)): 1.17 ± 0.0408 fold-change vs cycle 0
- binding signal [1]: 1.16 ± 0.0416 fold-change vs cycle 0
- binding signal [2]: 1.2 ± 0.0145 fold-change vs cycle 0

Sequence: CTACCC
- binding signal (SALL4 ZFC4 WT (HT-SELEX)): 0.454 ± 0.0263 fold-change vs cycle 0
- binding signal [1]: 0.523 ± 0.00774 fold-change vs cycle 0
- binding signal [2]: 0.607 ± 0.0541 fold-change vs cycle 0

Sequence: TGGCAA
- binding signal (SALL4 ZFC4 WT (HT-SELEX)): 0.479 ± 0.0154 fold-change vs cycle 0
- binding signal [1]: 0.535 ± 0.0186 fold-change vs cycle 0
- binding signal [2]: 0.673 ± 0.0414 fold-change vs cycle 0

Sequence: GGGTGA
- binding signal (SALL4 ZFC4 WT (HT-SELEX)): 0.483 ± 0.00743 fold-change vs cycle 0
- binding signal [1]: 0.541 ± 0.0302 fold-change vs cycle 0
- binding signal [2]: 0.632 ± 0.0295 fold-change vs cycle 0

Sequence: ATTATA
- binding signal (SALL4 ZFC4 WT (HT-SELEX)): 4.99 ± 0.594 fold-change vs cycle 0
- binding signal [1]: 2.65 ± 0.265 fold-change vs cycle 0
- binding signal [2]: 2.25 ± 0.311 fold-change vs cycle 0

Sequence: GAGGTA
- binding signal (SALL4 ZFC4 WT (HT-SELEX)): 0.857 ± 0.032 fold-change vs cycle 0
- binding signal [1]: 0.988 ± 0.0197 fold-change vs cycle 0
- binding signal [2]: 0.996 ± 0.0208 fold-change vs cycle 0

Sequence: CCCTGA
- binding signal (SALL4 ZFC4 WT (HT-SELEX)): 0.494 ± 0.0131 fold-change vs cycle 0
- binding signal [1]: 0.574 ± 0.0156 fold-change vs cycle 0
- binding signal [2]: 0.665 ± 0.0261 fold-change vs cycle 0

Sequence: CTGGAA
- binding signal (SALL4 ZFC4 WT (HT-SELEX)): 0.772 ± 0.02 fold-change vs cycle 0
- binding signal [1]: 0.891 ± 0.0485 fold-change vs cycle 0
- binding signal [2]: 0.926 ± 0.0429 fold-change vs cycle 0

Sequence: AAACTA
- binding signal (SALL4 ZFC4 WT (HT-SELEX)): 1.88 ± 0.106 fold-change vs cycle 0
- binding signal [1]: 1.85 ± 0.13 fold-change vs cycle 0
- binding signal [2]: 1.68 ± 0.169 fold-change vs cycle 0

Sequence: ATTGGG
- binding signal (SALL4 ZFC4 WT (HT-SELEX)): 0.725 ± 0.0369 fold-change vs cycle 0
- binding signal [1]: 0.818 ± 0.0162 fold-change vs cycle 0
- binding signal [2]: 0.856 ± 0.0353 fold-change vs cycle 0

Sequence: AACAAA
- binding signal (SALL4 ZFC4 WT (HT-SELEX)): 1.75 ± 0.107 fold-change vs cycle 0
- binding signal [1]: 1.8 ± 0.139 fold-change vs cycle 0
- binding signal [2]: 1.64 ± 0.143 fold-change vs cycle 0

Sequence: CACCAC
- binding signal (SALL4 ZFC4 WT (HT-SELEX)): 0.402 ± 0.0296 fold-change vs cycle 0
- binding signal [1]: 0.465 ± 0.0324 fold-change vs cycle 0
- binding signal [2]: 0.587 ± 0.0576 fold-change vs cycle 0
